The results in this text go back to PubChem BioAssay (NCATS).

Test [1] can be described thus: qHTS of pediatric cancer cell lines to identify multiple opportunities for drug repurposing: Confirmatory screen for Rh18 cells (AID 1347125). Also: nearly all actives have a fitted effect of over 55% in size. Also: potency is read from the fitted curve at half-maximal effect. The method in brief: (§1)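 Viability after 48 h compound treatment at 37C, 500-1,000 cells/well, read as ATP luminescence with CellTiter-Glo. Primary screens used 11-point (MIPE, 0.78 nM-46 µM) or 8-point (NPC, 0.59 nM-46 µM) final concentrations; follow-up screens used 11-point dilutions.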

Test [2] is described as follows: qHTS of pediatric cancer cell lines to identify multiple opportunities for drug repurposing: Confirmatory screen for Rh30 cells (AID 1347126). Also: nearly all actives have a fitted effect of over 55% in size. Also: potency is read from the fitted curve at half-maximal effect. The method in brief: as §1
For test [3], the system named is Zika virus NS2B-NS3 protease. Description: Primary screen GU AMC qHTS for Zika virus inhibitors (AID 1347154). Also: nearly all actives have a fitted effect of over 70% in size. The method in brief:
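Unlinked Zika NS2B hydrophilic domain–NS3 protease complex at 25 nM in 10 mM Tris-HCl pH 8.0, 0.01% Tween 20, with an AMC peptide substrate. Fluorescence change (340/450 nm) over 15 min at room temperature, normalized to controls, fitted to 4-parameter Hill.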

Test [4] concerns Zika virus NS2B-NS3 protease (unlinked complex). Description: Primary screen GU Rhodamine qHTS for Zika virus inhibitors: Unlinked NS2B-NS3 protease assay (AID 1347159). Also: nearly all actives have a fitted effect of over 60% in size. Also: potency is read from the fitted curve at half-maximal effect. The method in brief:
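Noncovalent NS2B hydrophilic domain–NS3 protease domain complex (25 nM) preincubated 15 min at room temperature with compounds (up to 114 microM) in 10 mM Tris-HCl pH 8.0, 0.01% Tween 20; 1.5 microM Rhodamine110 substrate added, fluorescence change over 15 min fitted to Hill equation.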

Test [5] concerns Zika virus NS2B-NS3 protease (linked construct). Nature of the test: Primary screen NINDS Rhodamine qHTS for Zika virus inhibitors (AID 1347160). Also: nearly all actives have a fitted effect of over 55% in size. Also: potency is read from the fitted curve at half-maximal effect. The method in brief:
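Purified linked NS2B-NS3 protease (NS2B hydrophilic domain joined to NS3 protease by flexible linker), 25 nM in 10 mM Tris-HCl pH 8.0, 0.01% Tween 20. Compounds titrated, 15 min preincubation at room temperature; 1.5 microM Rhodamine110 substrate, FITC fluorescence change over 15 min.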

For test [6], the target named is N-terminal Xaa-Pro-Lys N-methyltransferase 1 (Homo sapiens) (UniProt Q9BV86). Description: qHTS Assay for Inhibitors of N-terminal methyltransferase 1 (NTMT1): LOPAC validation of the NTMT1 SAHH-coupled ThioGlo3 Assay (AID 1347143).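 Also: SAH from peptide methylation measured as thiol fluorescence via SAHH coupling and ThioGlo3; nearly all actives have a fitted effect of over 70% in size.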 Also: potency is read from the fitted curve at half-maximal effect. A digest of the protocol:
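Recombinant human NTMT1 (125nM) was pre-incubated 1 min at room temperature with compounds over a concentration range, then a mix of 100uM SAM, 10uM SAHH and 15uM ThioGlo3 (concentrations in added reagent) was added. ThioGlo3 fluorescence (ex 340/em 450nm) after 30 min was normalized to the initial reading.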

The test system of test [7] is Zika virus NS2B-NS3 protease (unlinked). Nature of the test: Optimization of GU AMC qHTS for Zika virus inhibitors: Unlinked NS2B-NS3 protease assay (AID 1347151). Also: nearly all actives have a fitted effect of over 80% in size. Also: potency is read from the fitted curve at half-maximal effect. A digest of the protocol: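 In this qHTS, compounds acted on 25 nM unlinked Zika NS2B–NS3 in pH 8.0 Tris/Tween buffer. Cleavage of an AMC peptide ran 15 min at room temperature, to about 20% conversion.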

The target of test [8] is Lysine-specific demethylase 5B (Homo sapiens) (UniProt Q9UGL1). Nature of the test: Optimization screen for KDM5B Histone Demethylases FDH coupled qHTS against the LOPAC library (AID 1347166). The method in brief:
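KDM5BDeltaAP (200nM final) preincubated 10 min with compound, then 12.5uM H3K4Me3, 25uM a-ketoglutarate, ascorbate, Fe(II), NAD+ and FDH added; 50mM HEPES pH 7.5, 0.01% Tween-20. NADH fluorescence (340/450 nm) change over 30 min, room temperature.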

Test [9] in a line: qHTS of pediatric cancer cell lines to identify multiple opportunities for drug repurposing: Confirmatory screen for SK-N-SH cells (AID 1347129).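 Also: cells exposed to compound for 48 h before viability read; nearly all actives have a fitted effect of over 60% in size.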 Also: potency is read from the fitted curve at half-maximal effect. The method in brief:
as §1

Test [10] is described as follows: qHTS of pediatric cancer cell lines to identify multiple opportunities for drug repurposing: Confirmatory screen for OHS-50 cells (AID 1347128).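 Also: compound exposure lasted 48 h at 37 degrees C; nearly all actives have a fitted effect of over 55% in size.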 A digest of the protocol: as §1
The target in a further test is Furin (Homo sapiens) (UniProt P09958). Nature of the test: Furin counterscreen qHTS for Zika virus inhibitors (AID 1347149).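 Also: purified recombinant full-length human furin enzyme at 5 nM; fluorescence gain from furin cutting a BOC-RVRR-AMC peptide substrate over 15 min; top concentration of the series differs between compounds; nearly all actives have a fitted effect of over 70% in size.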 The method in brief: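 Fluorogenic cleavage of BOC-RVRR-AMC (2 microM final, Km ~15 µM) was monitored (ex 340, em 450 nm) at 37C after 15 min RT preincubation of 5 nM furin with compounds in HEPES pH 7.0 buffer with CaCl2 and Triton X-100. Percent inhibition was fitted to a 4-parameter Hill curve.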
Furin (Homo sapiens), sequence (P09958 whole entry, looked up): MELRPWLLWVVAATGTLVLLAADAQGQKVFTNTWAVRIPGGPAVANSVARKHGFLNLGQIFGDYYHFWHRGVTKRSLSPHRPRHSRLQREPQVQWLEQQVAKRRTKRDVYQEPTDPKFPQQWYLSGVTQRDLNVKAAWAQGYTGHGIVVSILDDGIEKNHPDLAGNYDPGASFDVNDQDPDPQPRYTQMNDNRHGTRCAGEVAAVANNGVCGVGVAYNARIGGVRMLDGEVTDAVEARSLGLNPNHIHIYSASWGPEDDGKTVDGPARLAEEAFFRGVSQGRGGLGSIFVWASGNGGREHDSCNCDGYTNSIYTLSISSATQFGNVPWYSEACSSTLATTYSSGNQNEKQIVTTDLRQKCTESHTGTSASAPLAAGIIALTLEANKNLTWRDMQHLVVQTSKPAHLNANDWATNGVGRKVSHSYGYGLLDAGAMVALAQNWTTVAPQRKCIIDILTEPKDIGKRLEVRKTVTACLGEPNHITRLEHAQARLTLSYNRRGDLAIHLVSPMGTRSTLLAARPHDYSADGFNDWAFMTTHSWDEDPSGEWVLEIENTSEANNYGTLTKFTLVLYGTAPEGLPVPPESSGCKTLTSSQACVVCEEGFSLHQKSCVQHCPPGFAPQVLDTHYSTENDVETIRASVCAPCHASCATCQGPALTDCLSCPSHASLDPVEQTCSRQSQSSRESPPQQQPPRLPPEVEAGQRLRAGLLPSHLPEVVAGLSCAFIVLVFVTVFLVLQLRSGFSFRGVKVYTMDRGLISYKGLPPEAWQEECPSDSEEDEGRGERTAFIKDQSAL

Test [11] relates to Zika virus NS2B-NS3 protease (linked construct). Description: Confirmatory screen NINDS AMC qHTS for Zika virus inhibitors (AID 1347152). Also: potency is read from the fitted curve at half-maximal effect; nearly all actives have a fitted effect of over 70% in size. The note with it: Purified linked NS2B-NS3, AMC substrate fluorescence. The method in brief: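 Concentration-response confirmation used the NINDS linked protease (NS2B hydrophilic domain joined to NS3 protease domain), 1 nM, with a 15-min compound preincubation. Substrate, Nle-KRR-AMC at 10 microM, was read by UV fluorescence before and after 15 min.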

In test [12] the test system is Zika virus NS2B-NS3 protease (unlinked complex). Nature of the test: Confirmatory screen GU AMC qHTS for Zika virus inhibitors (AID 1347153). As to conditions: Recombinant NS2B-NS3 protease, AMC substrate fluorescence. The method in brief: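 Noncovalent NS2B hydrophilic domain/NS3 protease complex (25 nM) in 10 mM Tris-HCl pH 8.0, 0.01% Tween 20 was preincubated 15 min at room temperature with compounds. Then 10 µM AMC substrate (Km 18.3 µM) was added; fluorescence was read over 15 min and fitted to a 4-parameter Hill equation.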

Test [13] is described as follows: Confirmatory screen GU Rhodamine qHTS for Zika virus inhibitors qHTS (AID 1347157). A digest of the protocol: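 Buffer 10 mM Tris-HCl pH 8.0, 0.01% Tween 20. Unlinked protease 25 nM; compound preincubation 15 min, RT, protected from light. Substrate Rhod110, 1.5 microM; ~15% conversion in 15 min.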
A short description of test [14]: Confirmatory screen NINDS Rhodamine qHTS for Zika virus inhibitors (AID 1347161). Also: potency is read from the fitted curve at half-maximal effect; nearly all actives have a fitted effect of over 60% in size. The method in brief: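 Rhodamine110-peptide cleavage (1.5 µM substrate) by 25 nM linked NS2B-NS3 enzyme at pH 8.0 (Tris, Tween 20), after 15 min RT preincubation with compounds; 15-min fluorescence change normalized to controls and Hill-fitted.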
Test [15] relates to Zika virus NS2B-NS3 protease (linked). Nature of the test: 384 well plate NINDS AMC confirmatory qHTS for Zika virus inhibitors (AID 1347163). Also: potency is read from the fitted curve at half-maximal effect; nearly all actives have a fitted effect of over 50% in size. As to conditions: Recombinant NS2B-NS3 protease, Ac-VKTGKR-AMC fluorescence. The method in brief: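 Linked protease 5/30/60 nM final; cpds up to 1 mM final, ~15 min preinc. Substrate Ac-VKTGKR-AMC 30 microM final. RT, dark, 25 min; FI ex 355/em 460; normalized to no-enzyme/no-inhibitor ctrls.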

For test [16], the system named is Zika virus NS2B-NS3 protease (linked construct). Nature of the test: 384 well plate NINDS Rhodamine confirmatory qHTS for Zika virus inhibitors (AID 1347164). Also: top concentration of the series differs between compounds; nearly all actives have a fitted effect of over 65% in size. The method in brief:
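Cleavage of Ac-LKRR-Rhodamine 110 (10 microM final) by linked protease (final 5, 30 or 60 nM) was followed as fluorescence at 485/538 nm after 25 min, room temperature, dark. Compounds preincubated ~15 min.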

Several values for one entry are separate records, joined by “and”; a condition that tells them apart may be missing. Identical values can stand only once. Results filed as inconclusive are left out. Activity calls are given as the source filed them. Calls follow the shape of the dose curve; as a rule, active = well fitted curve in the direction sought with a large enough effect; inconclusive = small, poorly fitted or top-dose-only effect, or another doubt; inactive = no such curve, though single readings can be large; an effect the other way counts as inactive or inconclusive.

N-terminal Xaa-Pro-Lys N-methyltransferase 1 (Homo sapiens), sequence (Q9BV86 whole entry, looked up): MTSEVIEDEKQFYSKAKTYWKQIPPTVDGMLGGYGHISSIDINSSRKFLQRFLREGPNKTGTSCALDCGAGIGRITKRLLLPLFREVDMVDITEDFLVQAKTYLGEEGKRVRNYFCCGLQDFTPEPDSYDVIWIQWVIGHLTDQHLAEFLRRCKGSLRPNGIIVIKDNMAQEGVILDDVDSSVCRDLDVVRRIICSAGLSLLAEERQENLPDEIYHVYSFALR
Lysine-specific demethylase 5B (Homo sapiens), sequence (Q9UGL1 whole entry, looked up): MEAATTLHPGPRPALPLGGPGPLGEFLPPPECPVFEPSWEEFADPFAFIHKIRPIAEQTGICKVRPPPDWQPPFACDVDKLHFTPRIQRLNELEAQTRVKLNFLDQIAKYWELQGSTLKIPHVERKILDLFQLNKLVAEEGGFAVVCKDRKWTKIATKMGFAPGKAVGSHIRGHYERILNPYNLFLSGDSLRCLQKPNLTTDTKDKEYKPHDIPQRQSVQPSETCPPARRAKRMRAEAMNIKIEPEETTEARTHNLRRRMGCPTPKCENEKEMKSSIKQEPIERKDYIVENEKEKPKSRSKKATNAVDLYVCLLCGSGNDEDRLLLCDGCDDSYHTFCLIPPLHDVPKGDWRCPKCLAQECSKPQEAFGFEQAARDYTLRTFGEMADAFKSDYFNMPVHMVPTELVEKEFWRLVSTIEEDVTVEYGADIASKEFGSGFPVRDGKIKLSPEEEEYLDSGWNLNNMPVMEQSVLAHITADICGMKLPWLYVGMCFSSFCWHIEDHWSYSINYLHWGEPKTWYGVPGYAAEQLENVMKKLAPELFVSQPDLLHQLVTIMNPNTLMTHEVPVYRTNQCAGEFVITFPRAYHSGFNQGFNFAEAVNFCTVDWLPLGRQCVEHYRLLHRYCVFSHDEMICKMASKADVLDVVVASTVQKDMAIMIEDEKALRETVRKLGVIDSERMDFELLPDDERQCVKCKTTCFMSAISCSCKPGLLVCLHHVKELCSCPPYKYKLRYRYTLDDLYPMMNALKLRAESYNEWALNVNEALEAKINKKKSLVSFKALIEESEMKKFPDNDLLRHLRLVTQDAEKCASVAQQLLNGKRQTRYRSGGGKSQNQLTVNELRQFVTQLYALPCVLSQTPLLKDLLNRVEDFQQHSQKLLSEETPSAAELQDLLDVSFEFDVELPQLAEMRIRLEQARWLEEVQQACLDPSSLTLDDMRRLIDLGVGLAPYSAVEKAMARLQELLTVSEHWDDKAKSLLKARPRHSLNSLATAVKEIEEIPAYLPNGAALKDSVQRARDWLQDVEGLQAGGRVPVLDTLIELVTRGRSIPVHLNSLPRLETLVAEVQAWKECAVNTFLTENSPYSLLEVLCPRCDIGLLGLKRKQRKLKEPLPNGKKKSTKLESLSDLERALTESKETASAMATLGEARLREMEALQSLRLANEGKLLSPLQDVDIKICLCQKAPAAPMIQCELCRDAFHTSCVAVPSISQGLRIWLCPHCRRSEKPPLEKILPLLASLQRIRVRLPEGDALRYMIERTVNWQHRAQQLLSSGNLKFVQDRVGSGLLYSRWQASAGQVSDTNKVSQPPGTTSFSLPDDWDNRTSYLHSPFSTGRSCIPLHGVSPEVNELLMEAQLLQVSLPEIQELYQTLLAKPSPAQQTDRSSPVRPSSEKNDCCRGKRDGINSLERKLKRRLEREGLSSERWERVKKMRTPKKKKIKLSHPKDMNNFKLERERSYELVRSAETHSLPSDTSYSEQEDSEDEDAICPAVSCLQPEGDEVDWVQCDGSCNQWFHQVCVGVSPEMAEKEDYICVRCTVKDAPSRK

For `CCOc1ccc(Nc2nc(-c3c(C)nc4ccccn34)cs2)cc1`, the Potency entry in [1], in test [2], in test [3], in test [4] and in test [5] was “inactive” each time.
Regarding `CC1=C(/C=C/C(C)=C/C=C/C(C)=C/C(=O)Nc2ccc(O)cc2)C(C)(C)CCC1`, in test [6], the Potency result was “inactive”.
Take `CCN(CC)CCNC(=O)c1ccc(N)cc1`: the Potency entry in test [6], in test [7], in test [3], in test [4] and in test [5] was “inactive” each time. Moreover, the molecule was classed as inactive in test [8].
On to `O=c1c(-c2ccc(O)cc2)coc2cc(O)ccc12`, for which the Potency in test [6] was 50.1 µM (active); in test [7], 29.9 µM (active).
As for `CC(=O)c1ccc(S(=O)(=O)NC(=O)NC2CCCCC2)cc1`, the Potency result in test [6], in test [7] and in test [3] was “inactive” each time. The molecule was called inactive in test [8].
`Cc1[nH]c(C=C2C(=O)Nc3ccc(S(=O)(=O)Cc4c(Cl)cccc4Cl)cc32)c(C)c1C(=O)N1CCC[C@H]1CN1CCCC1`: the Potency is 26.1 µM (active) in [1] and 23.5 µM (active) in test [9]. In addition, in [3], the Potency result was “inactive”.
With `C[N+](C)(C)CCCCCC[N+](C)(C)C`, the Potency entry in test [6], in test [7] and in test [3] was “inactive” each time. Also, the call in test [8] was inactive.
As to `CC(C)(C)c1ccc(C(O)CCCN2CCC(C(O)(c3ccccc3)c3ccccc3)CC2)cc1` (configuration not stated), the Potency result in test [6], in [7] and in test [3] was “inactive” in each case. Moreover, the molecule was called inactive in test [8].
Consider `COc1ccc(-c2coc3cc(O)cc(O)c3c2=O)cc1`, for which the Potency entry in test [1], in test [2], in test [10] and in test [3] was “inactive” in each case.
Take `CC(=O)N[C@@H](CS)C(=O)O`: the Potency entry in [6], in [7] and in test [3] was “inactive” each time.
As to `CC1(C)CCC(CN2CCN(c3ccc(C(=O)NS(=O)(=O)c4ccc(NCC5CCOCC5)c([N+](=O)[O-])c4)c(Oc4cnc5[nH]ccc5c4)c3)CC2)=C(c2ccc(Cl)cc2)C1`, the Potency entry (in test [2]; in the test with Furin (Homo sapiens); in test [16]) was “inactive” in each case. The Potency in test [11] is 6.07 µM (active) and 10.8 µM (active); in [12] it was 8.57 µM (active); in test [13] it was 1.21 µM (active); in [4] it was 2.24 µM (active); in [5], 3.98 µM (active); in [14], 1.24 µM (active) and 857 nM (active). Moreover, in test [15], the Potency was 31.6 µM (active).
Turning to `CC1(C)CCC[C@@]2(C)[C@@H]1CC[C@@]1(C)OC(=O)C[C@H]21`, the Potency result in [1], in test [10], in [9] and in [3] was “inactive” each time. Further, the Potency in test [2] was 0.0185 µM (active).
Take `Clc1ccc(Cn2c(CN3CCCC3)nc3ccccc32)cc1`: the Potency entry in test [6], in [7], in [3], in test [4] and in test [5] was “inactive” in each case. Besides, the result in [8] was inactive.
